Rows were chosen to be rich in hits. Some 6% of all compounds tested hit in one or more screens of this group.
Tau fluor counter: counter-screen for tau fibril formation inhibitors | actives 0.93% (n = 280,000) | tau K18 P301L Alexa594 fluorescence, heparin fibrillization | Potency, µM (highest dose often 57.7 µM); also: nearly all actives have a fitted effect of over 55% in size
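Human tau K18 P301L (15 uM unlabeled, 0.24 uM Alexa 594-labeled) in 100 mM sodium acetate pH 7 with 20 uM heparin, 6 hr at 37 C. ThT 30 uM added, 1 hr ambient; Alexa 594 FP and total fluorescence read at 555/632 nm.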
VDR inh: inhibitors of human vitamin D receptor; P11473; VDR-SRC2-3 peptide fluorescence polarization, 2 h; Potency, µM, hits mostly inhibitors; actives 0.93% (n = 400,000)
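Fluorescence polarization assay measuring small-molecule disruption of VDR binding to the coregulator peptide SRC2-3. Compounds were pin-transferred (23 nl) into the reagent mix and incubated 2 h at room temperature before reading.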
PLK1 PBD block: blocks phosphopeptide binding to human PLK1 polo-box domain; P53350; Plk1 PBD binding of FITC phosphopeptide, fluorescence polarization; Potency, µM, actives largely listed as inhibitors; actives 2.8% (n = 360,000); AID 720504; also: series mostly up to about 57 µM; nearly all actives have a fitted effect of over 65% in size
Target sequence (P53350 whole entry, looked up, the tested form may be a part): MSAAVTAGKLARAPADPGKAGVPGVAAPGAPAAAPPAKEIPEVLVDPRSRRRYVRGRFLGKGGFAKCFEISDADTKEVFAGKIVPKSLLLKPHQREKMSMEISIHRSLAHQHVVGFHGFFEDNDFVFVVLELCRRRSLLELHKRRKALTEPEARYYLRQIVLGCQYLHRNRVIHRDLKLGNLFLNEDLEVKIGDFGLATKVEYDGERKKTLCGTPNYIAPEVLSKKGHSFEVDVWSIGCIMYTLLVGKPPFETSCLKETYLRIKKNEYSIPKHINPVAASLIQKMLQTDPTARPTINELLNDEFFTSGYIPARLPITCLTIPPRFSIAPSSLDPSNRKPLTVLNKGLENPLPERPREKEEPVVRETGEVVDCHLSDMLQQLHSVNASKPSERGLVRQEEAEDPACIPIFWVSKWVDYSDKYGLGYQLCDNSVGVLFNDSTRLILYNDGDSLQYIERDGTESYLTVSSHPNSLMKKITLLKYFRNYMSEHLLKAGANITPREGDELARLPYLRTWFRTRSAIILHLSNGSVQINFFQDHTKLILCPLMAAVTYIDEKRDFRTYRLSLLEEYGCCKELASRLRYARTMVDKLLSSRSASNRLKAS
Sfp inh: blocks B. subtilis Sfp PPTase activity. Biochemical Sfp PPTase activity, qHTS. actives 3.5% (n = 310,000). Q9F4F7. AID 1490. Potency, µM, most hits filed as inhibitors;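 also: the enzyme is Sfp with the accession as filed and its product quenches rhodamine fluorescence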
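With Hepes-Na pH 7.6 buffer containing 10 mM MgCl2, Sfp (15 nM) modified BHQ-2-YbbR (12.5 uM) using rhodamine-CoA (5 uM). Two reads 30 minutes apart at 525/598 nm yielded each well's rate.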
Tau ThT inhib: inhibitors of human tau fibril formation, thioflavin T binding. P10636. recombinant tau K18 P301L (four-repeat tau fragment), heparin-induced fibrillization, ThT fluorescence. Potency, µM (top dose mostly 57.4 µM), hits mostly inhibitors. actives 2.1% (n = 270,000). AID 1460; also: nearly all actives have a fitted effect of over 55% in size
Target sequence (P10636 561-689 P618L limits assumed): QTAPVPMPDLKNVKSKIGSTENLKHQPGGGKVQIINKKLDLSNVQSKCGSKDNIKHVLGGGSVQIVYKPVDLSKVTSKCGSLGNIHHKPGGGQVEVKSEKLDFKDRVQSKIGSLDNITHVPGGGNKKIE
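Recombinant human tau K18 fragment […] carrying P301L, 15 uM unlabeled plus 0.24 uM Alexa 594-labeled, was fibrillized with 20 uM heparin in 100 mM sodium acetate pH 7 for 6 hr at 37 C; 30 uM ThT fluorescence read after 1 hr.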
Tau fibril FP: tau fibrillization inhibition (FP) | P10636 | K18 P301L tau heparin fibrillization, Alexa594 FP, 6 h | Potency, µM (highest dose often 57.7 µM), actives largely listed as inhibitors | actives 0.39% (n = 280,000) | AID 1468; also: nearly all actives have a fitted effect of over 55% in size
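Read-out: fluorescence polarization of Alexa 594-labeled tau (0.24 uM), 555 nm excitation, 632 nm emission. Mixtures held 15 uM unlabeled K18 P301L, compound and 20 uM heparin, pH 7 acetate buffer, incubated 6 hr at 37 C.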
Each line names hits and unclear results; the compound was inactive in the other large screens; ! = a repeat was not active; [ ] = remark or other dose. Calls follow the shape of the dose curve; as a rule, active = well fitted curve in the direction sought with a large enough effect; inconclusive = small, poorly fitted or top-dose-only effect, or another doubt; inactive = no such curve, though single readings can be large; an effect the other way counts as inactive or inconclusive.

COc1ccc(-c2nnc(SCC(=O)Nc3ccc(Cl)cc3)s2)cc1	none (no result: PLK1 PBD block, Sfp inh)
Cc1ccc(CN(CC2CCCO2)C(=O)CN2C(=O)C(C(C)C)Oc3ccccc32)o1 (stereo not given)	VDR inh inconclusive, PLK1 PBD block inconclusive, Sfp inh 44.7µM
Oc1ccc2ccccc2c1CNc1ccc(Br)cc1	VDR inh inconclusive, PLK1 PBD block 6.7µM (no result: Tau fluor counter, Tau ThT inhib, Tau fibril FP)
CCOC(=O)COn1c(=O)c(-c2ccco2)[n+]([O-])c2ccccc21	Sfp inh 25µM
Cc1cccc(NC(=O)c2nc[nH]c2C(=O)N[C@@H](Cc2ccccc2)C(=O)OC(C)(C)C)c1	Tau fluor counter inconclusive, Tau ThT inhib inconclusive, Tau fibril FP 8.9µM
CCCCN1C2=C(C(=O)CC(C)(C)C2)C(c2ccccc2)C2=C1c1ccccc1C2=O (stereo not given)	Sfp inh 56.2µM, Tau ThT inhib 14.1µM, Tau fibril FP inconclusive
Nc1nc2c(s1)CCCCCCCCCC2	none
COc1ccc(S(=O)(=O)c2c(O)c3ccc(C(=O)Nc4cccc(F)c4)cc3[nH]c2=O)cc1	VDR inh inconclusive (no result: Tau fluor counter, Tau ThT inhib, Tau fibril FP)
CCOC(=O)c1c(-c2ccccc2)csc1NC(=O)c1cc(-c2cccc(Cl)c2)on1	VDR inh inconclusive (no result: PLK1 PBD block, Sfp inh)
O=c1[nH]nc(Cc2ccccc2)c2ccccc12	none
Cc1cc(C)nc(OC(=O)c2c(Cl)cc(Cl)cc2Cl)n1	none
O=C1NC[C@@H](CCCCN2C[C@H](Cc3ccc(O)cc3)N(CCC3CCCCC3)C(=O)C2=O)N(CC2CCCCC2)C1=O	none (no result: Tau fluor counter, VDR inh, Sfp inh, Tau ThT inhib, Tau fibril FP)
O=C(Nc1cccc(N=Cc2cc(Br)cc(Br)c2O)c1)c1ccco1	PLK1 PBD block inconclusive, Tau ThT inhib 14µM, Tau fibril FP inconclusive
CC(C)OCCCn1c(SCc2ccccc2C#N)nc2c(sc3ccccc32)c1=O	none (no result: PLK1 PBD block, Sfp inh)
Cc1ccccc1Nc1c(-c2ccc(N3CCOCC3)cc2)nc2ccc(Cl)cn12	Tau fluor counter inconclusive, Tau ThT inhib inconclusive (no result: PLK1 PBD block, Sfp inh)
COc1ccc(C(=S)N2CCNCC2)cc1	none
COc1ccccc1-c1cnc(C(O)c2cccc(F)c2)[nH]1 (stereo not given)	none (no result: Tau fluor counter, VDR inh, Sfp inh, Tau ThT inhib, Tau fibril FP)
O=C(NCCNc1ccc(Cl)cc1[N+](=O)[O-])c1cccnc1	Tau ThT inhib inconclusive
Cc1cc(OC(=O)c2c(F)cc(F)cc2F)nc(C)n1	PLK1 PBD block 21µM
O=C(O)c1ccccc1Nc1cc(Cl)cc(Cl)c1	VDR inh inconclusive (no result: Tau fluor counter, PLK1 PBD block, Tau ThT inhib, Tau fibril FP)
COc1ccccc1/C=C/C(=O)c1cc(Br)ccc1OC(=O)c1ccco1	VDR inh inconclusive, PLK1 PBD block 24µM (no result: Tau fluor counter, Sfp inh, Tau ThT inhib, Tau fibril FP)
N#C/C(=C\c1ccc(-c2cccc([N+](=O)[O-])c2)o1)c1nnc(N2CCOCC2)n1-c1ccccc1	Tau ThT inhib inconclusive (no result: VDR inh)
O=S(=O)(N/N=C\c1ccc(-c2ccccc2Cl)o1)c1ccccc1	Sfp inh 45µM
Cc1ccc(-n2c(SCC(N)=O)nnc2-c2ccco2)cc1	none (no result: Tau fluor counter, Tau ThT inhib, Tau fibril FP)
COc1ccc(N=CC2=C(O)c3ccccc3C2=O)cc1	Tau ThT inhib 2.2µM
Clc1ccccc1-c1ccc(/C=N/Nc2nncc(-c3ccccc3)n2)o1	Tau ThT inhib 2µM
CC[C@]1(c2ccccc2)C(=O)N(C(=O)OC)N1C(=O)OC	VDR inh inconclusive, PLK1 PBD block 11µM (no result: Tau fluor counter, Tau ThT inhib, Tau fibril FP)
C#CCOCCOCCOCCNc1nc(N2CCN(C(=O)[C@H](Cc3ccc(O)cc3)n3cc([C@@H](N)C(C)CC)nn3)CC2)nc(N2CCN(C(=O)[C@H](Cc3cc4ccccc4[nH]3)n3cc([C@@H](N)C(C)CC)nn3)CC2)n1 (stereo not given in full)	Tau ThT inhib inconclusive
O=C(Cn1cnc2c(nc3n2CCCCC3)c1=O)Nc1ccc(F)c(Cl)c1	none (no result: PLK1 PBD block, Sfp inh)
Nc1[nH]n(-c2ccccc2)c(=O)c1N=Nc1ccc2c(c1)OCCO2	Tau fluor counter 11µM[quencher], Tau ThT inhib 6.3µM
CCOc1ccccc1NC(=O)c1c(NC(=O)c2cccc(C)c2)sc2c1CCC2	Tau fibril FP inconclusive (no result: PLK1 PBD block, Sfp inh)
Brc1ccc(NC2=Nc3ccccc3CC2)cc1	VDR inh inconclusive, PLK1 PBD block 11.9µM
CCCCCCCCn1ccc(=N)cc1	none
Cc1ccccc1OC1=NS(=O)(=O)c2ccccc21	PLK1 PBD block 30µM
Cc1ccc(S(=O)(=O)Nc2nc3ccccc3nc2NCc2ccco2)cc1C	Tau fluor counter inconclusive, PLK1 PBD block inconclusive, Tau ThT inhib inconclusive
CC(C)(C)c1nc2ccccc2c2nnc(SCC(=O)NCc3ccco3)n12	none
CC(C(=O)NC1C(=O)N2C(C(=O)O)=C(CSc3nnnn3C)CSC12)n1cc(Cl)cn1 (stereo not given)	Sfp inh 40µM, Tau ThT inhib inconclusive
CCCCN1C(=O)C(=O)NC[C@@H]1Cc1ccc(O)cc1	none (no result: Tau fluor counter, VDR inh, Sfp inh, Tau ThT inhib, Tau fibril FP)
CCOC(=O)C1=C(CCl)NC(=O)NC1c1ccc2c(c1)OCO2 (stereo not given)	none (no result: Tau fluor counter, Tau ThT inhib, Tau fibril FP)
Oc1ccc2ccccc2c1CNc1cnc2ccccc2c1	Tau fluor counter inconclusive, PLK1 PBD block 3.4µM, Sfp inh 28µM, Tau ThT inhib inconclusive
CCN(CC)CCCNC(=O)c1nn(C)c2c1CSc1ccccc1-2	Tau fluor counter 25µM[quencher], Tau ThT inhib inconclusive, Tau fibril FP inconclusive (no result: PLK1 PBD block, Sfp inh)
COc1cc(/C=C(\C#N)C(=O)N2CCOCC2)cc(Br)c1O	PLK1 PBD block 21.2µM, Tau ThT inhib inconclusive
CCC(C)Sc1nc2c(c(=O)[nH]c(=O)n2C)n1CC(O)COc1ccccc1C (stereo not given)	PLK1 PBD block 10.6µM, Sfp inh 39.8µM
CCC1CCCCN1C(=O)CCCc1ccccc1 (stereo not given)	none (no result: Tau fluor counter, Tau ThT inhib, Tau fibril FP)
CCn1cc(C(=O)N2CCN(c3ccccc3)CC2)c(=O)c2cc(S(=O)(=O)N3CCC(C)CC3)ccc21	none (no result: PLK1 PBD block, Sfp inh)
C/C(=N\NC(=O)c1cc(-c2ccncc2)nc2ccccc12)c1ccc(N2CCOCC2)cc1	PLK1 PBD block 30µM, Tau ThT inhib inconclusive
Cc1csc(NC(=O)/C=C/c2ccco2)n1	none
CCCCCCCCCCCCC/C=C/[C@@H](O)[C@@H](N)CO	Sfp inh 79µM!, Tau ThT inhib inconclusive
CC(=O)OCCCNc1cc(SCc2ccco2)c2nonc2c1[N+](=O)[O-]	Tau fluor counter 7.1µM[quencher], VDR inh 79µM, PLK1 PBD block inconclusive, Sfp inh 25µM, Tau ThT inhib 7.9µM, Tau fibril FP inconclusive
CCOC(=O)c1c(NC(=O)c2ccn(CC)n2)sc2c1CCC2	none (no result: Tau fluor counter, Tau ThT inhib, Tau fibril FP)
O=C(NN1CCOCC1)c1cccc2ccccc12	VDR inh inconclusive, PLK1 PBD block 30µM
Cn1c(NCc2c(O)ccc3ccccc23)nc2ccccc21	Tau fluor counter 18µM[quencher], Tau ThT inhib inconclusive
COCCCNC(=S)NNC(=S)Nc1cccc(Cl)c1	Tau fluor counter inconclusive, VDR inh inconclusive, Sfp inh 22µM, Tau ThT inhib inconclusive

Screens (PubChem BioAssay)
